High-throughput results deposited in PubChem BioAssay by National Center for Advancing Translational Sciences (NCATS).
POLH inh: inhibitors of human DNA polymerase eta. recombinant Pol eta, fluorescent DNA replication assay. Potency, µM (top dose mostly 114 µM), without a hit: at the top dose activity change, negative = inhibition, most hits filed as inhibitors. 1.2% of 390,000 active. AID 588591; further: on the % scale 0 is the no-effect control and ±100 the full control effect
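Fluorescent replication assay: 50 nM final substrate added after a 15 min room-temperature compound preincubation with 10 nM enzyme. Signal taken at 0 min and again at 10 min.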
POLK inh: DNA polymerase kappa (human) inhibition | 0.53% of 400,000 active | Potency, µM (highest dose often 107 µM), for inactives: at the highest dose activity, negative = inhibition, usual class: inhibitors | Q9UBT6 | purified Pol kappa, fluorescent DNA synthesis assay, 10 min; further: on the % scale 0 is the no-effect control and ±100 the full control effect
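Pol kappa 10 nM + cpd, 15 min RT; start w/ substrate 50 nM final; fluorescence kinetic read, 0 and 10 min. Neg ctrl: buffer, no enzyme.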
POLB inh: inhibitors of human DNA polymerase beta; Potency, µM (top dose mostly 114 µM), for the others: at the highest dose activity change, negative = inhibition, usual class: inhibitors; Pol beta primer extension/strand displacement, fluorescence kinetic; 1.3% of 340,000 active; P06746; AID 485314; further: on the % scale 0 is the no-effect control and ±100 the full control effect
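Kinetic readout of DNA synthesis with strand displacement by Pol beta. Compound and 10 nM enzyme sit 15 min at room temperature; 50 nM substrate starts the reaction, read immediately and at 10 min.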
Pol iota inh: inhibitors of human DNA polymerase iota; Q9UNA4; Pol iota fluorescent replication assay, 10 min; Potency, µM (highest dose often 115 µM), for the others: top-dose activity, negative = inhibition, hits mostly inhibitors; 1% of 390,000 active
Target sequence (Q9UNA4 whole entry, looked up): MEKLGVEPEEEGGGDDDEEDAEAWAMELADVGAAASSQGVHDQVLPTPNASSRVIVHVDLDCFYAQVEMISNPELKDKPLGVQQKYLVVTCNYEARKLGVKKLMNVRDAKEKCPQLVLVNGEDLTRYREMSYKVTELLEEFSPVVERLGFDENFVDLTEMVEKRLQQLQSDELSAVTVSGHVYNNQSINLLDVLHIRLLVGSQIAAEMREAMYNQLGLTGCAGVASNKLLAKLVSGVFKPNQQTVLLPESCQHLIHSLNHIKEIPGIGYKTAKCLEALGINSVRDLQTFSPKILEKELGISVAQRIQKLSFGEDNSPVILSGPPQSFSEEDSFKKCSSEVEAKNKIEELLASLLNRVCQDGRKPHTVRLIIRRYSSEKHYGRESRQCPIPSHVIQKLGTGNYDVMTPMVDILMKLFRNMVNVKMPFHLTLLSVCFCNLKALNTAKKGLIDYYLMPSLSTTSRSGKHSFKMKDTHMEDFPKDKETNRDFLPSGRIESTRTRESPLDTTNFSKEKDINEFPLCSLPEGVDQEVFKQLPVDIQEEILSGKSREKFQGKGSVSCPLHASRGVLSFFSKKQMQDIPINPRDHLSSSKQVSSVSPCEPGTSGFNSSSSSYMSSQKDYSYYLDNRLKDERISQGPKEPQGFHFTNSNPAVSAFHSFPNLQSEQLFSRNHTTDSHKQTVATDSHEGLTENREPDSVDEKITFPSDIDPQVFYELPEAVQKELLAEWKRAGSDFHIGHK
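Fluorescent replication assay read twice, at 0 min and 10 min after adding 50 nM (final) substrate. Enzyme (10 nM) and compounds were first incubated 15 min at room temperature; enzyme-free buffer wells were negative controls.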
FEN1 inh: human FEN1 inhibition | P39748 | Recombinant FEN1 flap cleavage, fluorescence, 15 min | Potency, µM (top dose mostly 114 µM), for the others: at the top dose activity change, negative = inhibition, hits mostly inhibitors | 0.35% of 390,000 active; further: on the % scale 0 is the no-effect control and ±100 the full control effect; nearly all actives have a fitted effect of over 65% in size
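Enzyme 10 nM, 15 min RT preincubation with compound; start with substrate 50 nM final; reads at 0 and 15 min; qHTS titration, four-parameter Hill fit.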
WRN helicase inh: blocks human WRN helicase. Potency, µM (highest dose often 114 µM), for inactives: at the highest dose activity change, negative = inhibition, actives largely listed as inhibitors. 0.46% of 360,000 active. AID 651768. Q14191. WRN helicase unwinding, fluorescent forked duplex, kinetic; further: on the % scale 0 is the no-effect control and ±100 the full control effect; nearly all actives have a fitted effect of over 55% in size
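WRN at 20 nM final preincubated with compound 15 min at room temperature; reaction started with 100 nM fluorophore/quencher forked duplex oligonucleotide and 2 mM ATP final. Unwinding followed kinetically by red fluorescence (ex 525, em 598 nm).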
* = called active by the depositor; ? = inconclusive; · = no result shown; ! = a repeat was not active; [ ] = dose if it differs, or a comment. Only some compounds are listed: those with a hit (about 2.4% of all), similar ones and a draw of the others. The call rests on the fitted dose curve; in most records, active means well fitted curve in the direction sought with a large enough effect; inconclusive means small, poorly fitted or top-dose-only effect, or another doubt; inactive means no such curve, though single readings can be large; an effect the other way counts as inactive or inconclusive. Potency means the concentration at half of the fitted maximal effect.

SMILES	POLH inh	POLK inh	POLB inh	Pol iota inh	FEN1 inh	WRN helicase inh
Cn1c(=O)c2c(nc(SCC(=O)NCc3ccc4c(c3)OCO4)n2Cc2ccc(Cl)cc2)n(C)c1=O	89.1µM*	-43.5%	-17.4%	?	-11.3%	-11.5%
COc1cc(NC(=O)CSc2nnc3c(n2)[nH]c2ccc(S(=O)(=O)NC(C)C)cc23)cc(OC)c1OC	17.8µM*	?	?	44.7µM*	11.1%	-7.3%[11.6 µM]
CCn1c(NCc2ccc(N(C)C)cc2)nc2ccccc21	-0.2%	-10.9%	-15.3%	19.1%	1.7%	-8.0%
CO[C@]1(NC(=O)CSCC#N)C(=O)N2C(C(=O)O)=C(CSc3nnnn3C)CS[C@H]21	·	-6.7%[12 µM]	·	·	·	·
Cc1cc(-c2sccc2Br)nc(-n2cccc2)n1	-14.5%	79.4µM*	-20.0%	?	1.8%	-10.9%
Cc1cc(N)c2ccccc2[n+]1CCCCCCCCCCCCCC[n+]1c(C)cc(N)c2ccccc21	?	·	10µM*	-123.2%[58.9 µM]	·	·
CCCCn1cc(S(=O)(=O)c2ccc(C)cc2)c(=O)c2cc(F)c(N3CCCCC3)cc21	-10.5%	-7.5%	-2.7%	-5.3%	2.8%	·
N#Cc1c(-c2cccs2)nc(SCc2ccc(Cl)cc2)[nH]c1=O	89.1µM*	-4.5%	56.2µM*	?	-23.6%	?
COc1cccc(/C=N/Nc2nc(Nc3ccc([N+](=O)[O-])cc3)nc(N3CCCC3)n2)c1O	22.4µM*	14.1µM*	?	?	-24.5%	50.1µM*
CC(=O)Nc1cccc(-c2ccnc3c2CC(C)(C(=O)NCCc2ccccc2)O3)c1 (configuration not stated)	·	·	·	·	·	10.5%[57.1 µM]
CC(C)(C)n1ncc2c(=O)n(Cc3ccccc3C#N)cnc21	·	-22.7%	·	19.8%	4.7%	·
CCN(CC)C(=O)C1=C(C)N(CCC2=CCCCC2)C(=O)C(CC(=O)NCCN2CCOCC2)C1 (configuration not stated)	-17.8%	·	·	·	·	-6.6%
C=CCN1[C@H](COCc2ccccc2)C=CS1(=O)=O	·	·	·	·	·	-7.1%
Cc1ccc(NC(=O)CC2SC(=O)N(c3ccccc3)C2=O)cc1 (configuration not stated)	-11.7%	-1.9%	31.2%	48.9%	-1.9%	?
Cc1ccccc1Nc1nn2c(=O)c3ccc(C(=O)NCc4cccs4)cc3nc2s1	?	-1.0%[60.1 µM]	20µM*	79.4µM*	8.5%	·
O=S(=O)(c1cccc2ccccc12)N1CCN(c2ccc(Cl)c(Cl)c2)CC1	-12.0%	8.9%	17.9%	20.7%	-15.8%	·
O=C(Nc1cccc([N+](=O)[O-])c1)c1cccc(C(=O)Nc2cccc([N+](=O)[O-])c2)c1	1.6%	-9.2%	1.12µM*	-13.8%	-19.9%	2.7%
O=C(O)C1=C[C@@H](c2ccccc2)C[C@@H](OCc2ccc(CO)cc2)O1	-5.0%	-8.5%	-4.3%	-3.2%	17.4%	-1.9%
CCc1nnc(NC(=O)CSc2nnc(C3CC3)n2C)s1	-15.3%	2.5%	-2.1%	12.5%	2.6%	-25.8%
COc1ccc(OC)c(NC(=O)c2c(NCc3ccc(C)o3)sc3c2CCCCC3)c1	-20.8%	-0.2%[60.1 µM]	-5.0%	28.2µM*	?	·
Cc1cccn2c(=O)c3cc(S(=O)(=O)c4ccccc4)c(=N)n(Cc4ccco4)c3nc12	-1.0%	-29.5%	8.91µM*	4.0%	3.6%	-10.4%
Oc1c(N=Nc2ccccn2)ccc2ccccc12	-26.0%	-0.1%	-1.5%	49.0%	?	56.2µM*
O=C1N=C(N2CCN(c3ccccc3)CC2)S/C1=C\c1ccco1	?	-19.5%[60.1 µM]	12.6µM*	44.7µM*	1.5%	-8.1%
O=C1NC(=O)C(c2ccccc2[N+](=O)[O-])=C1Nc1ccc(O)c(Cl)c1	?	11.2µM*!	11.2µM*	28.2µM*!	-11.3%	7.9%
O=S(=O)(Nc1nc2ccccc2nc1Nc1ccc2c(c1)OCCO2)c1cccs1	?	-42.3%	17.8µM*	?	-10.7%	?
SMILES	POLH inh	POLK inh	POLB inh	Pol iota inh	FEN1 inh	WRN helicase inh
O=C(O)c1cc(N/N=C/c2ccc3c(c2)OCCO3)ccc1Cl	25.1µM*	?	?	?	3.4%	-18.4%[57.1 µM]
COc1cc(C(=O)OCC(=O)NCc2ccco2)cc(OC)c1OC	?	-15.3%	?	?	1.9%	-11.7%
CCc1ccc(-c2ccc(SCC(=O)Nc3nnc(C)s3)nn2)cc1	-9.7%	-15.0%	39.8µM*	102.6%	-5.1%	?
COc1ccc(C(=O)Nc2ccccc2C(=O)NC2CC2)c(OC)c1OC	-16.9%	·	·	·	·	-2.9%
O=C(NCc1ccco1)c1ccc(-c2ccc3nccn3c2)cc1	·	·	·	·	·	-26.0%
O=C1c2c(O)cc(O)cc2O[C@H](c2ccc(O)c(O)c2)C1O (some centres not stated)	·	1.34µM*	·	·	·	·
Cc1ccc(OCC(=O)Nc2ccccc2C(=O)OCc2cc(=O)n3ccsc3n2)cc1	?	-14.2%[60.1 µM]	2.82µM*	-18.4%	-1.6%	·
CCn1c2ccccc2c2cc(/C=N/NC(=O)c3ccncc3)ccc21	?	-28.9%	15.8µM*	73.6%	?	-6.8%
Cc1cccc(C(=O)N/N=C/c2ccoc2)c1	?	?	25.1µM*	?	19.1%	-7.8%[11.6 µM]
OC(c1ccc(-c2ccccc2)cc1)c1ncc(-c2ccc(F)cc2)[nH]1 (configuration not stated)	·	·	·	·	·	-14.3%
O=C(CSc1nnnn1C1CC1)N1CCN(c2ccc(O)cc2)CC1	?	?	·	44.7µM*	8.9%	-1.7%[11.6 µM]
O=c1ccsc2ccccc12	-8.4%	-8.9%	·	2.3%	4.7%	1.0%
COCCn1c(CCC(=O)O)ccc1-c1cccs1	2.6%	-11.6%	15.8%	-15.0%	11.9%	-8.9%
C[C@H](CO)N1C[C@H](C)[C@@H](CN(C)S(=O)(=O)c2ccc3c(c2)OCCCO3)OCc2cn(nn2)CCCC1=O	-8.1%	·	·	·	·	4.9%
S=c1nc(-c2ccc(Cl)cc2)[nH][nH]1	-5.8%	-0.1%	2.0%	23.7%	3.7%	-17.7%
CC(=O)Nc1c(C(=O)Nc2cccc(C)c2)nnn1-c1ccc(C)cc1	-15.2%	2.2%	10.7%	-18.3%	-4.3%	·
O=C(CCc1ccccc1)NNC(=O)Nc1ccccc1	-13.0%	2.9%	-15.3%	7.6%	5.4%	-2.6%
Cc1cccc(-c2nnn3c2nc(NCCc2ccc(S(N)(=O)=O)cc2)c2ccccc23)c1	?	-0.4%	10µM*	?	-1.9%	-33.2%
Cc1ccc(C)c(SCC(=O)Nc2ccc(S(=O)(=O)Nc3ncccn3)cc2)c1	50.1µM*	-0.5%	?	?	-2.0%	-8.5%[11.6 µM]
N#Cc1nccnc1S(=O)(=O)c1cccs1	-10.4%	-4.4%	-5.8%	147.7%	4.4%	50.1µM*
COc1cccc(NC(=O)c2cccc3c(=O)c4c([nH]c23)CCCC4)c1	-6.7%	-7.2%	8.6%	0.0%	12.5%	·
